Bioassay records as filed in PubChem BioAssay.
ELG1 genotoxic: inducers of genotoxicity in HEK293T ELG1-luciferase cells | HEK293T ELG1-luciferase reporter, luminescence, 16 h | Potency, µM (highest dose often 46 µM), usual class: activators | hit rate 1.3% among 330,000; also: nearly all actives have a fitted effect of over 60% in size
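Screening used a luciferase reporter fused to human ELG1 in HEK293T cells. Luminescence was read on a CCD plate imager after 16 hr exposure and 30 min ONE-Glo incubation.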
NPC1 promoter act: NPC1 promoter activation; Huh7 NPC1 promoter luciferase reporter, 24 h; Potency, µM (top dose mostly 9.22 µM), hits mostly activators; hit rate 2.4% among 320,000; also: nearly all actives have a fitted effect of over 60% in size
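Stable NPC1-promoter luciferase Huh7 line; cpd (DMSO) 24 h, 37 °C, 5% CO2; Amplite luciferase reagent 10 min RT; luminescence readout. qHTS format.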
ELG1 DNA repair: ELG1-dependent DNA repair inhibition; HEK293T ELG1-luciferase reporter, luminescence, 16 h; DNA damage induced by 5-fluorouridine; Potency, µM (doses to about 46.1 µM), actives largely listed as inhibitors; hit rate 2.3% among 330,000; AID 504467; also: nearly all actives have a fitted effect of over 55% in size
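Reporter activity after DNA damage by 5-fluorouridine is monitored. Compound-treated cells incubate 16 hr at 37 °C, then ONE-Glo is added for 30 min before luminescence reading.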
SMN2 splice enh: SMN2 splice variant enhancement; hit rate 2.8% among 210,000; AID 1458; Potency, µM (doses to about 46.1 µM), hits mostly activators; HEK293 SMN2-luciferase splicing reporter, luminescence, 30-36 h; also: nearly all actives have a fitted effect of over 55% in size
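qHTS luciferase splicing reporter: luminescence rises when SMN2 exon 7 is included in transfected HEK293 cells. Compound exposure lasted 30-36 h at 37C, with 4.5 mM final sodium butyrate as control, followed by a ONE-Glo read.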
Rab9 promoter act: activators of Rab9 promoter; Huh7 Rab9 promoter-luciferase reporter, luminescence, 24 h; hit rate 2.8% among 320,000; Potency, µM (doses to about 9.22 µM), usual class: activators; AID 485297; also: nearly all actives have a fitted effect of over 60% in size
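Luminescence from Amplite-detected luciferase (10 minutes, ambient) reports Rab9 promoter activation. Before that, stable Rab9-luciferase Huh7 cells (1500/well, reduced-serum OP-MEM I plus 10% FBS) were exposed to compound for 24 hours at 37C.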
FLuc modulator: inhibits or activates purified firefly luciferase, miR-21 counter-screen | Potency, µM (top dose mostly 57.5 µM), most hits filed as inhibitors | AID 588342 | hit rate 6.9% among 360,000 | purified FLuc, Km substrates, luminescence inhibition | P08659; also: nearly all actives have a fitted effect of over 55% in size
Target sequence (P08659 whole entry, looked up): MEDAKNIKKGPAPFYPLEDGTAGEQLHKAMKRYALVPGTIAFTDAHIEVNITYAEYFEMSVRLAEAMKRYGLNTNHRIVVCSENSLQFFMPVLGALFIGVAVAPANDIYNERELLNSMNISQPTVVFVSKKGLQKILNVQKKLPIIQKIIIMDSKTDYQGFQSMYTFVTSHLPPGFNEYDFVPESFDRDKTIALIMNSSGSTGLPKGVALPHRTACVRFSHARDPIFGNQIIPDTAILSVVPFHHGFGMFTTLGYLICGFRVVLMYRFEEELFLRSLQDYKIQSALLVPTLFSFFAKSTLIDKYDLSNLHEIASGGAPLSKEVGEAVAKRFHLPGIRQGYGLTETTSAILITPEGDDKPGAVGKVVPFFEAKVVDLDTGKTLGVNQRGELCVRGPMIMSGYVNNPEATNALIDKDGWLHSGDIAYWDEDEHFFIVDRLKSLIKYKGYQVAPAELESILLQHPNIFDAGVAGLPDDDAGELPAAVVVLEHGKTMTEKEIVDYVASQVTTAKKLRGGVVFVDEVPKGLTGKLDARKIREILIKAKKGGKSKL
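Purified P. pyralis luciferase, 10 nM final, with Km-level 10 uM D-luciferin and 10 uM ATP in 50 mM Tris acetate pH 7.5, 10 mM Mg acetate, 0.01% Tween-20, 0.05% BSA; 6-point qHTS titration about 60 µM downward; luminescence read.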
Numbers stand for hits; i = inactive; ? = inconclusive; nt = not tested or not shown; [ ] = another dose, or the depositor's remark. Compounds with a hit are over-represented: about 9.2% of the library has one in this group of screens. Calls follow the shape of the dose curve; as a rule, active = well fitted curve in the direction sought with a large enough effect; inconclusive = small, poorly fitted or top-dose-only effect, or another doubt; inactive = no such curve, though single readings can be large; an effect the other way counts as inactive or inconclusive.

SMILES	ELG1 genotoxic	NPC1 promoter act	ELG1 DNA repair	SMN2 splice enh	Rab9 promoter act	FLuc modulator
O=S(=O)(NCCNC/C=C/c1ccc(Br)cc1)c1cccc2cnccc12	nt	nt	nt	i	nt	nt
COc1cccc(C(=O)NCC2CCCN(C(=O)c3ccc(C=O)cc3)C2)c1OC (stereo not given)	i	i	i	nt	i	i
COc1cnc(-c2ccccn2)nc1N(C)c1ccccc1	i	i	?	nt	i[1.84 µM]	11µM
O=C(Nc1ccc(Cl)cc1)ON=C1CCCC1	?	i	?	i[1.84 µM]	3.5µM	17µM
O=C(NC(=S)Nc1ccccn1)c1ccc([N+](=O)[O-])cc1	?	2µM	?	2.8µM	1µM	5.4µM
COc1ccc(Nc2c3c(nc4ccc(NC(=O)c5cc(Cl)ccc5OC)cc24)CCCC3)cc1OC	nt	nt	nt	i	nt	i
CSc1nc(SCC(=O)O)c2c3c(sc2n1)COC(C)(C)C3	i	i	?	nt	i	?
O=C(Nc1ccc(OCc2cc(=O)n3ccsc3n2)cc1)c1ccc(F)cc1	nt	nt	nt	i	nt	i
C/C(=N\NC(=O)c1ccccc1)c1ccccc1Br	?	?	?	?	?	15µM
O=C(Nc1nc2c(F)cc(F)cc2s1)c1ccco1	?	0.708µM	?	nt	0.447µM	4.78µM
Cc1cc2nc(SCC(=O)Nc3ccccc3C(=O)O)[nH]c2cc1C	?	i	?	i	i	11µM
Cc1ccc(NC(=O)C(=O)c2c(-c3ccccc3)cc3ccccn23)cc1S(=O)(=O)N1CCOCC1	i	i	9.2µM	i	i	i
COc1cccc(C2c3c(-c4ccccc4)n[nH]c3C(=O)N2c2ccc(C(=O)O)cc2)c1 (stereo not given)	i	i	i	i	i	i
O=C(Nc1ccc(S(=O)(=O)N2CCc3ccccc32)cc1)c1ccco1	i	i	21µM	i	i	i
Cc1ccc(O)c(Nc2c3ccccc3nc3ccccc23)c1	i	i	8.2µM	nt	i	?
CCc1cccc(NC(=O)C(NS(=O)(=O)c2ccc3nc(C)sc3c2)C(C)C)c1 (stereo not given)	nt	nt	nt	i	nt	i
O=C(Nc1cccnc1)c1cccs1	i	i	?	8.9µM	i	i
CC(=O)N1CCC(=NNc2nc3ccccc3s2)CC1	i	i	?	i	4µM	17µM
COc1cccc(CNC(=O)C2=C(C)C(=O)OC23CCCCCC3)c1	nt	nt	nt	nt	nt	i
CSc1cccc(Nc2nc3c(S(=O)(=O)c4ccccc4)nnn3c3ccc(Cl)cc23)c1	nt	nt	nt	i	nt	i
CSc1ncccc1C(=O)OCC(=O)c1ccccc1	i	i	i	i	i	12µM
CCN(CC)c1c([N+](=O)[O-])c(=O)n(CC)c2ccccc12	i	i	i	nt	i	i
Cc1cccc2nc(-c3ccco3)oc(=O)c12	i	i	i	nt	i	?
COc1ccc(OCC(=O)Nc2ccc(NC(=O)c3cccs3)cc2)cc1	i	i	?	nt	i	i
COc1ccccc1-c1cc(C(=O)N/N=C\c2cn(C)nc2C)c2ccccc2n1	i	i	?	i	i	i
SMILES	ELG1 genotoxic	NPC1 promoter act	ELG1 DNA repair	SMN2 splice enh	Rab9 promoter act	FLuc modulator
O=C(O)CSc1cc(NS(=O)(=O)c2ccc(Cl)cc2)c2ccccc2c1O	i	i	?	nt	i	?
COc1cc(/C=N/NC(=O)CC#N)ccc1Oc1nc(Cl)ncc1F	i	i	i	nt	i	i
O=C(N/N=C/C=C/c1ccccc1[N+](=O)[O-])c1cccnc1	i	i	i	nt	i	i
CC(=O)c1ccc(S(=O)(=O)N(C)CCCC(=O)N2CCN(c3ncccn3)CC2)cc1	i	i	i	nt	i	i
O=C(OCc1csc(-c2ccccc2)n1)C1=NN(c2ccccc2)C(=O)CC1	i	i	?	nt	i	?
CCCCn1c(N)c(N(CC(C)C)C(=O)c2oc3ccc(Br)cc3c2C)c(=O)[nH]c1=O	i	i	i	nt	i	i
O=c1cc(O)c2sc3nc4c(c(C(F)(F)F)c3c2[nH]1)CCCCC4	i	i	i	nt	i	17µM
Cc1ccc(C(=O)ONc2ccc(N=O)cc2)cc1	i	i	i	i	i	0.0301µM
C=CCc1cccc(/C=N/NC(=O)c2ccc3nc[nH]c3c2)c1O	?	i	?	nt	i	16.9µM
